# PrPC TRFRET: inhibitors of human cell surface prion protein PrPC, primary screen, cell-based, TR-FRET; Major prion protein (Homo sapiens), P04156; 0.43% of 370,000 active; TR-FRET read-out; inhibition, % at 13.8 µM; AID 720596, 2013; in the data active = inhibition above about 24%; note: 0% = median of the test wells and 100% = reference compound wells
# PrP 5UTR inh: inhibition of PrP 5' UTR reporter expression; cell-based PrP 5' UTR mRNA reporter, plate reader; inhibition, % (test concentration not listed); 0.35% of 340,000 active; in the data active = inhibition above about 52%; note: 0 = median of the neutral control wells
# MazF activator: activators of E. coli MazEF toxin-antitoxin RNase, primary screen, biochemical, fluorescence, uHTS. AID 504720, 2011. 0.32% of 350,000 active. FAM/BHQ RNA-DNA oligo cleavage fluorescence, 5 h. Endoribonuclease toxin MazF (Escherichia coli (strain K12)), P0AE70. activation, % at 20 µM; in the data active = activation above about 50%
# Target sequence (P0AE70 whole entry, looked up): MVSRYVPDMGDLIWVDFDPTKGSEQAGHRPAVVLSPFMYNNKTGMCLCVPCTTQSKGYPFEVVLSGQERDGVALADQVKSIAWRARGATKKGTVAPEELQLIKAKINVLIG
# PfHsp40 yeast: rescue of yeast from PfHsp40 toxicity, primary screen, S. cerevisiae, ATP luminescence; S. cerevisiae expressing PfHsp40, growth rescue; growth rescue, % at 12.5 µM; 0.68% of 340,000 active; AID 504582, 2011; in the data active = growth rescue above about 28%, passing the limit was not always enough;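 note: yeast W303a lacking pdr1 and pdr3 grown in galactose medium; growth measured after three days at 30 °C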
# PriA SSB inh: inhibitors of Klebsiella pneumoniae PriA binding to SSB C-terminal tail, primary screen, biochemical, AlphaScreen; AlphaScreen SSBct-PriA binding, biotinylated peptide; 0.6% of 430,000 active; AID 1272365, 2023; inhibition, % at 33 µM; in the data active = inhibition mostly above about 37%, no sharp cut-off; inactive = mostly below about 20%;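 note: plate controls were negative control peptide for no effect and reference peptide for full effect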
# Active calls of the source: *; ? = inconclusive; nt = no result shown; + = active, no number. Only some compounds are listed: those with a hit (about 1.8% of all), similar ones and a draw of the others.
SMILES,PrPC TRFRET,PrP 5UTR inh,MazF activator,PfHsp40 yeast,PriA SSB inh
OCC12COC(c3ccccc3)N1C(c1ccccc1)OC2 (stereo not given),-3,6,-4,-1,-4
COC(=O)CSc1cc([N+](=O)[O-])ccc1NC(=O)OC,-7,-25,7,0,-2
Oc1ccccc1C=NN=Cc1c(O)ccc2ccccc12,5,1,+,-1,-16
CCC(C)Nc1nc(-c2c[nH]c3ccccc23)cs1 (stereo not given),-9,-10,6,0,37
Cn1nc(C(F)(F)F)c2cc(C(=O)NC3CC3)sc21,-1,-2,2,-1,-26
O=C(NCCCN1CCOCC1)C(=O)c1c[nH]c2ccccc12,-4,-16,2,0,-3
O=C(c1ccc(C(=O)N2CCCc3ccccc32)s1)N1CCCc2ccccc21,-4,-17,-2,51*,21
CN(C)c1ccc(C=C2C=Cc3ccccc32)cc1,5,-10,98*,-1,0
Nc1nc(N)c2cc(S(=O)(=O)c3ccc4ccccc4c3)ccc2n1,11,nt,53*,nt,nt
O=C1C=CC(=O)N1c1ccc(Nc2ccccc2)cc1,-7,-9,-2,236*,-6
Cc1ccccc1Nc1ccc([N+](=O)[O-])c2nonc12,nt,nt,nt,nt,76
COc1cccc(C2/C(=C(/O)c3cnn(-c4ccccc4)c3C)C(=O)C(=O)N2CCN(C)C)c1 (stereo not given),-7,-8,4,0,nt
COCCCNc1oc(-c2ccccc2F)nc1C#N,1,-29,5,34*,4
CCOC(=O)COc1nc(-c2ccco2)cc(-c2ccco2)c1C#N,2,-26,-18,-2,-8
COC(=O)C1=C(C)NC(C)=C(C(=O)OC)C1c1ccccc1[N+](=O)[O-],1,11,-8,37*,8
CCCN1CCCc2cc(CCNC(=O)c3ccccc3Cl)ccc21,nt,nt,nt,nt,53*
CCOc1ccc(NC2CC(=O)N(c3ccc(SC(F)F)cc3)C2=O)cc1 (stereo not given),nt,nt,nt,nt,-5
Cc1cc(C)cc(C(=O)N2CCC3(CC2)NCCc2[nH]cnc23)c1,2,-10,-3,1,94*
CCc1cccc(CC)c1NC(=O)COC(=O)/C(C#N)=C/c1ccc(OC)cc1,14,-37,124*,1,-7
CN1OC[C@@H]2CN(C(=O)C(C)(C)C)[C@H](c3cccc(Br)c3)C[C@@H]21,3,-19,53*,-1,-1
Cc1cc(N)nc(Nc2ccc(Nc3ccccc3)cc2)n1,nt,nt,nt,nt,41*
CCC(Oc1ccccc1)C(=O)Nc1ncc([N+](=O)[O-])s1 (stereo not given),-7,-23,6,166*,-9
C=CCN1C(=O)C(Cc2ccccc2)S/C1=N/N=C\c1ccccc1 (stereo not given),nt,nt,nt,nt,56*
CCc1ccc(-c2nc(-c3ccncc3)no2)cc1,11,0,-3,-2,0
COc1cc(C=NNc2ccccc2)ccc1OC(=O)c1ccccc1,24,nt,-6,nt,nt
SMILES,PrPC TRFRET,PrP 5UTR inh,MazF activator,PfHsp40 yeast,PriA SSB inh
C=CCNc1nc(C(=O)OCC(=O)c2ccc(F)cc2)cs1,7,-30,0,0,46*
C[C@](O)(CNC(=O)CCc1ccc(C(F)(F)F)cc1)c1ccco1,nt,nt,nt,nt,-9
Cc1[nH]n(-c2ccc(Br)cc2)c(=O)c1/C=N/NC(=O)c1ccccc1,10,13,7,-2,nt
COc1cccc(NC=C2C(=O)OC(C)(C)OC2=O)c1,9,-23,5,0,-10
COc1ccc2sc(-c3ccccc3OC)c(-c3ccc(OCCN4CCOCC4)cc3)c2c1,nt,-17,15,-1,-3
Nc1cc(N)cc(-c2nc3ccccc3[nH]2)c1,-5,-21,15,-1,45*
CCOc1ccc(NC(=O)C(=O)NN=Cc2ccccc2F)cc1,nt,nt,nt,nt,-20
O=C(N/N=C/c1ccc([N+](=O)[O-])s1)c1ccccc1,-42,8,-4,150*,nt
CCCCN(CC)CCCNC(=O)c1cc2c(=O)[nH]c3ccccc3c2s1,-7,-50,12,-2,13
O=C(c1ccco1)N1CCCc2ccc(NS(=O)(=O)c3cccs3)cc21,nt,nt,nt,nt,9
C=CCNC(=S)NNC(=O)C(CCC(C)C)CC(C)(C)O (stereo not given),1,-19,-1,0,4
COc1cc(C2C(C#N)=C(N)OC3=C2C(=O)CCC3)c([N+](=O)[O-])cc1OC (stereo not given),-14,-13,110*,1,9
O=C(CN1CCCc2ccccc21)N/N=C\C=C/c1ccccc1,nt,nt,nt,nt,39*
CC(C)OC(=O)/C(C#N)=C/c1ccc(-c2ccc(SC(F)F)cc2)o1,7,-13,140*,-1,-9
O=[N+]([O-])c1ccc(C=NNc2ccnc3cc(Cl)ccc23)o1,nt,nt,nt,nt,59*
COc1ccc(OC)c(NC(=O)c2ccc3c(=O)n(CCc4ccccc4)c(=S)[nH]c3c2)c1,-1,4,52*,-1,-1
CNC1=C(N(C(C)=O)c2ccc(Br)cc2)C(=O)c2ccccc2C1=O,-22,-44,8,77*,7
Cc1cccc(N2C(=O)C=CC2=O)c1,6,-18,9,1,-2
Cc1cc(C)c(C(=O)CN2C(=O)NC3(CCCCCC3)C2=O)cc1C,6,-43,-11,52*,-20
CC(Sc1nnc(-c2cccs2)n1Cc1ccccc1)C(=O)NCc1ccc2c(c1)OCO2 (stereo not given),-4,3,64*,0,4
C=CCN(c1ccccc1)S(=O)(=O)c1cccc(C(=O)Nc2ccc(N3CCOCC3)cc2)c1,10,-16,4,?,43*
COc1ccc(SCCC(=O)Nc2ccc3sccc3c2)cc1,nt,nt,nt,nt,43*
COc1ccc(CC(=O)Nc2ccc3c(c2)C(=O)NCCO3)cc1,nt,nt,nt,nt,-13
O=C(c1ccc(Cl)s1)N1CCC(n2ccnn2)CC1,nt,nt,nt,nt,-15
Cc1c(Cc2ccccc2)c(NCCN(C)C)n2c(nc3ccccc32)c1C#N,-9,-4,12,171*,-12
SMILES,PrPC TRFRET,PrP 5UTR inh,MazF activator,PfHsp40 yeast,PriA SSB inh
CN(C)c1ccc(N/C=C/C(=O)c2ccccc2)cc1,-18,51,154*,-1,34
O=c1cnn([C@@H]2O[C@H](CO)[C@@H](O)[C@H]2O)c(=O)[nH]1,nt,34,7,61*,-10
O=C1CS(=O)(=O)N(Cc2cccc(F)c2)c2ccc(Br)cc21,-2,-5,3,1,-10
COC(=O)c1c(N2C(=O)CC(Sc3ncccc3C(=O)O)C2=O)sc(C)c1C (stereo not given),4,-18,-8,2,-1
Cc1c(NC(=O)CSc2ccc(Cl)cc2)cccc1-c1nc2cc(Cl)ccc2o1,-3,-17,129*,13,10
CCc1cc(C(=O)NNC(=S)NCC2CCCO2)cs1 (stereo not given),-7,nt,-6,0,-1
CC(Cc1cccs1)NC(=O)Nc1ccc(Cl)cc1 (stereo not given),11,-56,10,1,-16

# Screening results from PubChem.
